Source: PubChem BioAssay (NCATS)
Records with an inconclusive call do not appear. Entries that show only a call come without a potency. Active and inactive are the calls of the source. Calls follow the shape of the dose curve; as a rule, active = well fitted curve in the direction sought with a large enough effect; inconclusive = small, poorly fitted or top-dose-only effect, or another doubt; inactive = no such curve, though single readings can be large; an effect the other way counts as inactive or inconclusive.

System: Nanoluciferase (engineered Oplophorus gracilirostris luciferase)
Assay: Primary Nanoluciferase (NLuc) qHTS assay for identification of artifact compounds. (AID 1845222); also: potency is read from the fitted curve at half-maximal effect
Details: NLuc-conditioned medium, Nano-Glo luminescence, 5 min; series mostly up to 54.1 µM
In short: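 Compounds are pinned into diluted (1:55) conditioned medium of NLuc-expressing S16 cells and held 15 min at room temperature protected from light. Nano-Glo substrate follows, and luminescence is read 5 min later.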

Structure (SMILES)	Potency	activity, negative = inhibition
CC1=CC2=C(C)C(=O)[C@](C)(O)[C@H](O)C2=CO1	inactive	
CC1(C)C2CC[C@@]34CC(CC[C@H]3[C@]2(C)CC[C@@H]1O[C@@H]1O[C@H](CO)[C@@H](O)[C@H](O)[C@H]1O)[C@](C)(O)C4 (stereo not given in full)	inactive	
COc1cncc(C#Cc2ccccn2)c1	inactive	
CC1(C)CC[C@]2(C(=O)O[C@@H]3O[C@H](CO)[C@@H](O)[C@H](O)[C@H]3O)CC[C@]3(C)C(=CCC4[C@@]5(C)CC[C@H](O[C@H]6O[C@H](CO)[C@@H](O)[C@H](O[C@@H]7O[C@H](CO)[C@@H](O)[C@H](O)[C@H]7O)[C@H]6O)C(C)(C)C5CC[C@]43C)[C@@H]2C1 (stereo not given in full)		-0.923% [at 11.6 µM] (inactive)
CC1OC(OC2C(OC(=O)[C@]34CCC(C)(C)C[C@H]3C3=CCC5[C@@]6(C)CC[C@H](OC7OC(C(=O)O)C(O)C(O)C7O)C(C)(C)C6CC[C@@]5(C)[C@]3(C)CC4O)OC(CO)C2O)C(O)C(O)C1OC1OCC(O)C(O)C1O (stereo not given in full)		0% [at 11.6 µM] (inactive)
N#CN1CCC[C@@H](n2nc(-c3ccc(Oc4ccc(F)cc4F)cc3)c(C(N)=O)c2N)C1	inactive	
O=C(Nc1ccccc1)Nc1ccc(-c2ccc(C(=O)C3CCCC3C(=O)O)cc2)cc1 (stereo not given)	inactive	
C/C=C/C=C/C=C/C(=O)O[C@@H]1[C@@H](OC)C2=C(C(=O)N(C(CCC(=O)O)C(=O)O)C2)[C@@]2(C)CCCC(C)(C)[C@H]12 (stereo not given in full)	inactive	
N=C(N)c1ccc2nc(-c3cc(CC(=O)NC(CC(=O)O)C(=O)O)cc(-c4cc(S(N)(=O)=O)ccc4O)c3O)[nH]c2c1 (stereo not given)	inactive	
COc1ccccc1N1CCN(CCCCNC(=O)c2ccc(-c3cscn3)cc2)CC1	inactive	
COc1cc(C(CO)C(OC2OC(CO)C(O)C(O)C2O)c2ccc(O)c(OC)c2)ccc1O (stereo not given)	inactive	
CC1=C2CC(O)(C(C)(C)O)C(O[C@@H]3O[C@H](CO)[C@@H](O)[C@H](O)[C@H]3O)CC(C)C2CC1=O (stereo not given in full)	inactive	
CC(O)/C=C/C1(O)C(C)C(O)C(O[C@@H]2O[C@H](CO)[C@@H](O)[C@H](O)[C@H]2O)CC1(C)C (stereo not given in full)	inactive	
COc1ccc(/C=C/C(N)=O)cc1OC	inactive	
C[C@@H]1C[C@@H](O)[C@@]23CO[C@]2(CO)CCC[C@@H]3[C@@]12C[C@@H](c1ccoc1)OC2=O	inactive	
COc1cc(C(=O)OC[C@@]2(O)CO[C@@H](O[C@H]3[C@H](Oc4ccc(O)cc4)O[C@H](CO)[C@@H](O)[C@@H]3O)[C@@H]2O)cc(OC)c1O	inactive	

Structure (SMILES)	Potency	activity, negative = inhibition
O=C(/C=C/c1ccc(O)c(O)c1)O[C@H]1[C@@H]2C=CO[C@@H](O[C@@H]3O[C@H](CO)[C@@H](O)[C@H](O)[C@H]3O)[C@@H]2[C@@]2(CO)O[C@@H]12	inactive	
COC(=O)C1=COC(OC2OC(CO)C(O)C(O)C2O)C2C(C)C(OC(C)=O)C(OC(=O)c3ccccc3)C12 (stereo not given)	inactive	
C=C1CCC2[C@@](C)(C(=O)O)CCC[C@@]2(C)[C@@H]1CCc1ccoc1 (stereo not given in full)	inactive	
Cc1cc(CNC(=O)c2cc(C(=O)NCc3ccc(F)c(C)c3)ncn2)ccc1F	inactive	
CC(=O)OC1CCC2(C)C(CCC3(C)C2CC=C2C4CC(C)(C)CCC4(C)CCC23C)C1(C)C(=O)O (stereo not given)	inactive	
N#Cc1cccc(-c2nc(-c3cccnc3)no2)c1	inactive	
COC(=O)C(Cc1ccccc1)NC(=O)c1ccccc1 (stereo not given)	inactive	
C[C@@H]1C(=O)O[C@H]2[C@H]1CC[C@@]1(C)C(=O)C=C[C@@](C)(O)[C@H]21	inactive	
C=CC(C)(CC/C=C(\C)C(=O)OC)OC1OC(COC(=O)CC(C)(O)CC(=O)O)C(O)C(O)C1O (stereo not given)	inactive	
OC[C@H]1O[C@@H](OCc2ccccc2)[C@H](O[C@@H]2OC[C@@H](O)[C@H](O)[C@H]2O)[C@@H](O)[C@@H]1O	inactive	
CCOC(=O)COc1ccc2c(c1)C[C@@H](NC[C@H](O)c1cccc(Cl)c1)CC2	inactive	
CC1=CC23[C@H](C=C(C(=O)O)[C@@H]2COC(=O)[C@]3(O)CO)[C@@H]1C (stereo not given in full)	inactive	
O=C(O)C1(c2ccc(-c3ccc(Cl)c(Cl)c3)c(F)c2)CC1	16.9 µM (active)	
Cc1[nH]c2ccccc2c1CC(=O)N[C@@H](Cc1ccccc1)C(=O)N(C)c1ccccc1	inactive	
C[C@H](/C=C/[C@@]1(O)[C@H](C)CC(=O)CC1(C)C)O[C@@H]1O[C@H](CO[C@@H]2OC[C@@H](O)[C@H](O)[C@H]2O)[C@@H](O)[C@H](O)[C@H]1O	inactive	
C[C@@H]1CC[C@]2(C(=O)O)CC[C@]3(C)C(=CCC4[C@@]5(C)C[C@@H](O)[C@@H](O)C(C)(C)C5CC[C@]43C)C2[C@]1(C)O (stereo not given in full)	inactive	

System: not listed separately
Assay: Primary redox qHTS assay for identification of artifact compounds. (AID 1845223)
Details: Amplex Red/HRP redox cycling with DTT, fluorescence; series mostly up to 53.8 µM
In short: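 Redox-cycling detection via DTT (250 uM final) oxidation coupled to Amplex Red (25 uM)/HRP (250 mU/mL) in HBSS. 15 min preincubation plus 30 min after DTT, room temperature. Ex/Em 525/598 nm; 4-parameter Hill fit against DMSO and 10 uM DA3003.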

Structure (SMILES)	Potency	redox activity (% of DA3003)
CC1=CC2=C(C)C(=O)[C@](C)(O)[C@H](O)C2=CO1	inactive	
CC1(C)C2CC[C@@]34CC(CC[C@H]3[C@]2(C)CC[C@@H]1O[C@@H]1O[C@H](CO)[C@@H](O)[C@H](O)[C@H]1O)[C@](C)(O)C4 (stereo not given in full)	inactive	
COc1ccc2c(c1)N1C(=O)C[C@@]34C=CC[N@+]5([O-])CC[C@H]2[C@H](CC3)[C@@]145	inactive	
COc1cncc(C#Cc2ccccn2)c1	inactive	
CC1(C)CC[C@]2(C(=O)O[C@@H]3O[C@H](CO)[C@@H](O)[C@H](O)[C@H]3O)CC[C@]3(C)C(=CCC4[C@@]5(C)CC[C@H](O[C@H]6O[C@H](CO)[C@@H](O)[C@H](O[C@@H]7O[C@H](CO)[C@@H](O)[C@H](O)[C@H]7O)[C@H]6O)C(C)(C)C5CC[C@]43C)[C@@H]2C1 (stereo not given in full)		12.2% [at 11.5 µM] (inactive)
N#CN1CCC[C@@H](n2nc(-c3ccc(Oc4ccc(F)cc4F)cc3)c(C(N)=O)c2N)C1	inactive	
O=C(Nc1ccccc1)Nc1ccc(-c2ccc(C(=O)C3CCCC3C(=O)O)cc2)cc1 (stereo not given)	inactive	
C/C=C/C=C/C=C/C(=O)O[C@@H]1[C@@H](OC)C2=C(C(=O)N(C(CCC(=O)O)C(=O)O)C2)[C@@]2(C)CCCC(C)(C)[C@H]12 (stereo not given in full)	inactive	
N=C(N)c1ccc2nc(-c3cc(CC(=O)NC(CC(=O)O)C(=O)O)cc(-c4cc(S(N)(=O)=O)ccc4O)c3O)[nH]c2c1 (stereo not given)	inactive	
COc1ccccc1N1CCN(CCCCNC(=O)c2ccc(-c3cscn3)cc2)CC1	inactive	
COc1cc(C(CO)C(OC2OC(CO)C(O)C(O)C2O)c2ccc(O)c(OC)c2)ccc1O (stereo not given)	inactive	
CC1=C2CC(O)(C(C)(C)O)C(O[C@@H]3O[C@H](CO)[C@@H](O)[C@H](O)[C@H]3O)CC(C)C2CC1=O (stereo not given in full)	inactive	
CC(O)/C=C/C1(O)C(C)C(O)C(O[C@@H]2O[C@H](CO)[C@@H](O)[C@H](O)[C@H]2O)CC1(C)C (stereo not given in full)	inactive	
COc1ccc(/C=C/C(N)=O)cc1OC	inactive	
C[C@@H]1C[C@@H](O)[C@@]23CO[C@]2(CO)CCC[C@@H]3[C@@]12C[C@@H](c1ccoc1)OC2=O	inactive	
COc1cc(C(=O)OC[C@@]2(O)CO[C@@H](O[C@H]3[C@H](Oc4ccc(O)cc4)O[C@H](CO)[C@@H](O)[C@@H]3O)[C@@H]2O)cc(OC)c1O	inactive	
O=C(/C=C/c1ccc(O)c(O)c1)O[C@H]1[C@@H]2C=CO[C@@H](O[C@@H]3O[C@H](CO)[C@@H](O)[C@H](O)[C@H]3O)[C@@H]2[C@@]2(CO)O[C@@H]12	inactive	

Structure (SMILES)	Potency	redox activity (% of DA3003)
COC(=O)C1=COC(OC2OC(CO)C(O)C(O)C2O)C2C(C)C(OC(C)=O)C(OC(=O)c3ccccc3)C12 (stereo not given)	inactive	
C=C1CCC2[C@@](C)(C(=O)O)CCC[C@@]2(C)[C@@H]1CCc1ccoc1 (stereo not given in full)	inactive	
Cc1cc(CNC(=O)c2cc(C(=O)NCc3ccc(F)c(C)c3)ncn2)ccc1F	inactive	
CC(=O)OC1CCC2(C)C(CCC3(C)C2CC=C2C4CC(C)(C)CCC4(C)CCC23C)C1(C)C(=O)O (stereo not given)	inactive	
COC(=O)C(Cc1ccccc1)NC(=O)c1ccccc1 (stereo not given)	inactive	
C[C@@H]1C(=O)O[C@H]2[C@H]1CC[C@@]1(C)C(=O)C=C[C@@](C)(O)[C@H]21	inactive	
O=C(Cc1ccccc1)OC[C@H]1O[C@H](O[C@H]2O[C@H](CO)[C@@H](O)[C@H](O)[C@H]2O)[C@H](O)[C@@H](O)[C@@H]1O	inactive	
C=CC(C)(CC/C=C(\C)C(=O)OC)OC1OC(COC(=O)CC(C)(O)CC(=O)O)C(O)C(O)C1O (stereo not given)	inactive	
OC[C@H]1O[C@@H](OCc2ccccc2)[C@H](O[C@@H]2OC[C@@H](O)[C@H](O)[C@H]2O)[C@@H](O)[C@@H]1O	inactive	
CCOC(=O)COc1ccc2c(c1)C[C@@H](NC[C@H](O)c1cccc(Cl)c1)CC2	inactive	
CC/C=C/C(O)C(O)C1=C(C)C(=O)C2(O1)C(=O)NC(OC)(C(=O)c1ccccc1)C2O (stereo not given)	inactive	
COC(=O)C1=CO[C@@H](O[C@@H]2O[C@H](CO)[C@@H](O)[C@H](O)[C@H]2O)[C@@H]2[C@@H](C(=O)O)CC[C@H]12	inactive	
CC1=CC23[C@H](C=C(C(=O)O)[C@@H]2COC(=O)[C@]3(O)CO)[C@@H]1C (stereo not given in full)	inactive	
Cc1[nH]c2ccccc2c1CC(=O)N[C@@H](Cc1ccccc1)C(=O)N(C)c1ccccc1	inactive	
COC(=O)C1=COC(OC2OC(CO)C(O)C(O)C2O)C2C(C)CC(=O)C12O (stereo not given)	inactive	
C[C@H](/C=C/[C@@]1(O)[C@H](C)CC(=O)CC1(C)C)O[C@@H]1O[C@H](CO[C@@H]2OC[C@@H](O)[C@H](O)[C@H]2O)[C@@H](O)[C@H](O)[C@H]1O	inactive	
